Sampled rows, rich in hits. Any-hit rate of the full collection: about 2.8%.
PAX8 inh HTS – PAX8 transcriptional activity inhibition; RMG-I TPO-luciferase reporter, SteadyGlo, 24 h; inhibition, % at 12.6 µM; 1.2% of 360,000 active;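 active = mean replicate inhibition at least 60% with every replicate also reaching 60%; inconclusive = only one of the two criteria is met; inactive = mean below 60% and not all replicates reaching 60%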;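 note: luciferase light reporting Pax8 driven TPO promoter activity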
EBV LMP1 NFkB – inhibitors of Epstein-Barr LMP1-induced NF-kappaB reporter | 0.69% of 350,000 active | inhibition, % at 12.5 µM | LMP1-induced NF-kappaB luciferase reporter cells, luminescence; in the data active = inhibition above about 41%; inconclusive = no clear call, values can overlap the other calls
Peg3 promoter – Peg3 promoter activity inhibition | AID 588405 | inhibition, % at 20 µM | HeLa PEG-Prom luciferase reporter, luminescence, overnight | 1.7% of 360,000 active;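 active = inhibition of at least 50% at 20 µM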
Shn3 3UTR inh – Schnurri-3 reporter inhibition in Clone20 osteoblasts; AID 588674; inhibition, % at 12.5 µM; 0.52% of 360,000 active; Clone20 osteoblast Shn3 3'UTR firefly luciferase, 24 h;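 active = mean inhibition of at least 75% with every replicate also reaching 75%; inconclusive = mean inhibition at least 75% but some replicate below; inactive = mean inhibition below 75%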
TRPM1 prom inh – inhibitors of MITF-driven TRPM1 promoter in melanoma cells | inhibition, % at 12.5 µM | SK-MEL-5 TRPM1 promoter luciferase, 24 h | AID 488899 | 0.83% of 330,000 active;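 active = mean inhibition across replicates of 60% or more, whatever share of single replicates reaches that level; inconclusive = some that reach 60%, reason not given; inactive = mean inhibition across replicates below 60%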
HIF-2a block – inhibitors of HIF-2a; 786-0 RCC cells HIF-2a reporter, luciferase luminescence, overnight; inhibition, % at 18.8 µM; 0.72% of 360,000 active; AID 624352;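 active = inhibition of the luminescence signal of 40% or more relative to plate controls, in a single-dose primary screen at 18.75 µM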
Mdm2-MdmX confirm – confirmation of inhibitors of human Mdm2/MdmX interaction, set 2. shares compounds with HIF-2a block. inhibition, % at 8 µM. SaOS-2 split-luciferase Mdm2/MdmX complementation, luminescence. AID 504601. 99% of 740 active;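 active = mean inhibition of the luminescence signal across two replicates at or above 26 percent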
Target sequence (O15151 whole entry, looked up): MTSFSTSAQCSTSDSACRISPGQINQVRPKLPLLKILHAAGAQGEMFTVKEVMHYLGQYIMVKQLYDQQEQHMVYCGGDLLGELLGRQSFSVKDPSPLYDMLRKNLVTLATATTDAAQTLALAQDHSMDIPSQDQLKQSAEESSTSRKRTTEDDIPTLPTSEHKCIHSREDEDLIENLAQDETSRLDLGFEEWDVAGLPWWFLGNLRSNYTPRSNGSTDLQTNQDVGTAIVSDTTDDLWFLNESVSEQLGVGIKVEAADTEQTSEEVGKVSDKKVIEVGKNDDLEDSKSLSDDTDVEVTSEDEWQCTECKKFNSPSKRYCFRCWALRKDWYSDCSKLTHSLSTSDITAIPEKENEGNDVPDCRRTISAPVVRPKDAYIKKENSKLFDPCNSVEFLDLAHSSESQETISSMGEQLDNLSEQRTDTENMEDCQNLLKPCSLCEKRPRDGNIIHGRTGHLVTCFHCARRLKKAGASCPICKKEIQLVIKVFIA
Target sequence (Q00987 whole entry, looked up): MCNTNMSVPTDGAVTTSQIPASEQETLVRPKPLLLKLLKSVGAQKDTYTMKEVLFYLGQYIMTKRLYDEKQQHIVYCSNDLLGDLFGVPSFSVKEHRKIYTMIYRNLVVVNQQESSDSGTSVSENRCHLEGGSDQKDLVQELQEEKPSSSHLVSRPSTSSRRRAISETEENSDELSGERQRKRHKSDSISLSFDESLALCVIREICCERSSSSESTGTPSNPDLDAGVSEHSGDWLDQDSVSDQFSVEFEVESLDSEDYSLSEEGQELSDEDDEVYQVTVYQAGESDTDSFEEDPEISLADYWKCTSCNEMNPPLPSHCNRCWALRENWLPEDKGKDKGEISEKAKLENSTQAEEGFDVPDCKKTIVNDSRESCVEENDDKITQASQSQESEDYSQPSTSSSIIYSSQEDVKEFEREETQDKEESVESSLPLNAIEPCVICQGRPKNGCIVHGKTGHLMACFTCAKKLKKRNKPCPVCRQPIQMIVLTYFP
HIF-2a inh conf – confirmation of HIF-2a inhibitors | 786-0 RCC cells, HIF-2a luciferase reporter luminescence, overnight | AID 651580 | inhibition, % at 18.8 µM | 56% of 1,800 active | shares compounds with HIF-2a block;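 active = mean inhibition across four replicates of at least 40 percent at the single tested concentration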
HIF-1a counter – inhibits HIF-1a reporter, a counter-screen for HIF-2a inhibitors; shares compounds with HIF-2a block; MiaPaCa-2 HIF-1a luciferase reporter, desferoxamine, overnight; inhibition, % at 18.8 µM; 72% of 1,800 active; AID 651589;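 active = mean inhibition of the reporter signal across four replicates at the single tested dose of 50% or more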
Of the large screens only hits and unclear results are named; the others gave an inactive call (follow-up assays come after a bar, where shown).

COc1ccc(NS(=O)(=O)c2cccc(NC(=O)c3ccc(Cl)nc3)c2)cc1	none
COc1ccc(Cn2c(SCc3ccc(C)cc3)nc3cc(OC)c(OC)cc3c2=N)cc1Cl	PAX8 inh HTS 109, EBV LMP1 NFkB 90, Peg3 promoter 99, TRPM1 prom inh 105, HIF-2a block 91 | Mdm2-MdmX confirm 103 | HIF-2a inh conf 60 | HIF-1a counter 105
CCOc1ccccc1NC(=O)c1nc(S(=O)(=O)Cc2cccc(C)c2)ncc1Cl	PAX8 inh HTS 132.3, EBV LMP1 NFkB 66.3, Peg3 promoter 106.2, Shn3 3UTR inh 97.6, TRPM1 prom inh 93.4, HIF-2a block 90.2 | Mdm2-MdmX confirm 102.5 | HIF-2a inh conf 85.9 | HIF-1a counter 103.2
CO[C@H]1CN(C)C(=O)c2cc(NC(=O)C3CCCCC3)ccc2OC[C@@H](C)N(Cc2nccs2)C[C@@H]1C	none (no result: EBV LMP1 NFkB, Peg3 promoter, Shn3 3UTR inh, TRPM1 prom inh, HIF-2a block)
O=C(Nc1ccncc1)c1c(Cl)cccc1Cl	HIF-2a block 41 | HIF-2a inh conf inactive | HIF-1a counter inactive
COc1ccc(C#Cc2cnc3c(c2)C(=O)N([C@@H](C)CO)C[C@H](C)[C@@H](CN(C)C(=O)CC2CC2)O3)cc1	none (no result: EBV LMP1 NFkB, Peg3 promoter, Shn3 3UTR inh, TRPM1 prom inh, HIF-2a block)
Cn1cnc(S(=O)(=O)N2CC[C@@H]3[C@H]2c2cc(-c4ccccc4)ccc2N[C@@H]3CO)c1	none (no result: EBV LMP1 NFkB, Peg3 promoter, Shn3 3UTR inh, TRPM1 prom inh, HIF-2a block)
Cc1ccc(C2=NN(C(=O)CCl)C(c3ccco3)C2)o1 (stereo not given)	Peg3 promoter 69 | Mdm2-MdmX confirm 103
Cc1ccc(C2=[N+]([O-])C3(CCCCC3=O)N(O)C2(C)C)cc1 (stereo not given)	HIF-2a block 44 | HIF-2a inh conf inactive | HIF-1a counter inactive
O=c1[nH][nH]c(-c2ccccc2O)c1C(C[N+](=O)[O-])c1ccc(Br)cc1 (stereo not given)	none
COc1ccc(CCC(=O)NCCc2nc3ccccc3[nH]2)cc1	none
Cc1noc(C)c1S(=O)(=O)Nc1ccc2c(c1)C(=O)N([C@H](C)CO)C[C@H](C)[C@@H](CN(C)C)O2	none (no result: EBV LMP1 NFkB, Peg3 promoter, Shn3 3UTR inh, TRPM1 prom inh, HIF-2a block)
COc1ccc([N+](=O)[O-])c(S(=O)(=O)c2ccccc2)n1	PAX8 inh HTS 103, Peg3 promoter 111, HIF-2a block 82 (no result: EBV LMP1 NFkB, TRPM1 prom inh) | Mdm2-MdmX confirm 103 | HIF-2a inh conf 88 | HIF-1a counter 84
C[C@@H]1CCCCO[C@@H](CN(C)Cc2ccc(C(=O)O)cc2)[C@H](C)CN([C@@H](C)CO)C(=O)c2cc(NS(=O)(=O)c3ccc(F)cc3)ccc2O1	none (no result: EBV LMP1 NFkB, Peg3 promoter, Shn3 3UTR inh, TRPM1 prom inh, HIF-2a block)
c1ccc2nc(-c3ccncc3)ccc2c1	none (no result: PAX8 inh HTS)
C[C@@H]1CN([C@@H](C)CO)C(=O)c2cccc(NC(=O)NC3CCCCC3)c2O[C@@H]1CN(C)S(=O)(=O)c1ccc(Cl)cc1	none (no result: EBV LMP1 NFkB, Peg3 promoter, Shn3 3UTR inh, TRPM1 prom inh, HIF-2a block)
COCC(=O)N1CC(=O)N2[C@H](C1)[C@@H](c1ccc(Br)cc1)[C@@H]2CO	none (no result: EBV LMP1 NFkB, Peg3 promoter, Shn3 3UTR inh, TRPM1 prom inh, HIF-2a block)
Cc1ccc(S(=O)(=O)N(C)C[C@H]2OCCCC[C@H](C)Oc3ccc(NC(=O)NC(C)C)cc3C(=O)N([C@@H](C)CO)C[C@H]2C)cc1	none (no result: EBV LMP1 NFkB, Peg3 promoter, Shn3 3UTR inh, TRPM1 prom inh, HIF-2a block)
CC(/C=C1\SC(=O)N(CCCC(=O)O)C1=O)=C\c1ccccc1	EBV LMP1 NFkB 72, Peg3 promoter 80, Shn3 3UTR inh inconclusive, TRPM1 prom inh 85, HIF-2a block 91 | HIF-2a inh conf 99 | HIF-1a counter 101
Cc1ccc(-c2nc(CS(=O)CC(=O)NCc3ccc(Cl)cc3)c(C)o2)cc1 (stereo not given)	none (no result: TRPM1 prom inh)
Cc1ccc(C)c(N=Nc2ccc(O)c3ncccc23)c1	EBV LMP1 NFkB 61, Shn3 3UTR inh 86, TRPM1 prom inh 64 | Mdm2-MdmX confirm 100
COc1ccc(NC(=O)/C(Cl)=C(/Cl)S(=O)(=O)Cc2ccccc2)cn1	EBV LMP1 NFkB 90, Peg3 promoter 100, Shn3 3UTR inh 97, TRPM1 prom inh 94, HIF-2a block 94 (no result: PAX8 inh HTS) | HIF-2a inh conf 100 | HIF-1a counter 106
CCOC(=O)COc1ccc(S(=O)(=O)N2CCN(c3ccccc3F)CC2)cc1	HIF-2a block 47 (no result: PAX8 inh HTS) | HIF-2a inh conf inactive | HIF-1a counter inactive
CC(C)(O)C(=O)NNC(=S)Nc1cccc(C(F)(F)F)c1	none
C[C@@H]1CN([C@H](C)CO)C(=O)c2cc(NS(=O)(=O)c3cn(C)cn3)ccc2O[C@@H]1CN(C)Cc1ccc(-c2ccccc2)cc1	none (no result: EBV LMP1 NFkB, Peg3 promoter, Shn3 3UTR inh, TRPM1 prom inh, HIF-2a block)
O=C(/C=C/c1ccc(F)cc1)c1ccccc1Br	Peg3 promoter 104, HIF-2a block 59 | HIF-2a inh conf 43 | HIF-1a counter 106
CC(C)(C)c1cc(/C=C2\NC(=O)NC2=O)cc(C(C)(C)C)c1O	none
CN(C)C=NC(=O)c1ccc(N2CCN(c3ncc(C(F)(F)F)cc3Cl)CC2)cc1	none (no result: PAX8 inh HTS)
CCOC(=O)C(CC)(CC)C(=O)/C=C/c1cccc(Br)c1	Peg3 promoter 109, HIF-2a block 87 (no result: PAX8 inh HTS) | HIF-2a inh conf 69 | HIF-1a counter 104
C=C1CC(COc2cc(=O)oc3ccccc23)(c2ccccc2)OC1=O (stereo not given)	EBV LMP1 NFkB 67.0, Peg3 promoter 105.5, Shn3 3UTR inh 97.3, TRPM1 prom inh 94.1, HIF-2a block 90.1 | HIF-2a inh conf 57.1 | HIF-1a counter 106.0
COc1ccc(NC(=O)Nc2ccc3c(c2)C(=O)N([C@H](C)CO)C[C@H](C)[C@H](CN(C)S(=O)(=O)c2ccc(OC)cc2)OCCCC[C@@H](C)O3)cc1	none (no result: EBV LMP1 NFkB, Peg3 promoter, Shn3 3UTR inh, TRPM1 prom inh, HIF-2a block)
O=C(Nc1ccc(F)cc1)N1C[C@@H]2[C@H](c3ccccc31)[C@@H](CO)N2C(=O)Cc1ccccn1	none (no result: EBV LMP1 NFkB, Peg3 promoter, Shn3 3UTR inh, TRPM1 prom inh, HIF-2a block)
CCOC(=O)CNC(=O)CSc1nnc(NC(=O)c2ccc(C)cc2)s1	EBV LMP1 NFkB 55, HIF-2a block 45 | HIF-2a inh conf 65 | HIF-1a counter inactive
Cc1cc(N)n2nc(C)c(-c3ccc(Cl)cc3)c2n1	none
COc1nc(OC)nc(Oc2ccc(Cl)cc2[N+](=O)[O-])n1	none
C[C@H]1CCCCO[C@@H](CN(C)C(=O)Nc2ccc(C(F)(F)F)cc2)[C@@H](C)CN([C@@H](C)CO)C(=O)c2cc(NS(=O)(=O)c3ccc(Cl)cc3)ccc2O1	none (no result: EBV LMP1 NFkB, Peg3 promoter, Shn3 3UTR inh, TRPM1 prom inh, HIF-2a block)
Cc1ccc(Cn2ncc(Cl)c(Cl)c2=O)cc1	Peg3 promoter 104, TRPM1 prom inh inconclusive, HIF-2a block 98 | HIF-2a inh conf inactive | HIF-1a counter 98
O=S(=O)(c1ccccc1)c1ncc(C(F)(F)F)cc1Cl	Peg3 promoter 71, HIF-2a block 96 | HIF-2a inh conf inactive | HIF-1a counter inactive
Cc1ccc(C#N)c(SCc2nnc(-c3ccc(Cl)cc3)o2)n1	HIF-2a block 46 | HIF-2a inh conf 59 | HIF-1a counter 80
Cc1ccc(NC(=O)c2ccc(N3CCOCC3)c([N+](=O)[O-])c2)cc1S(=O)(=O)N1CCOCC1	Peg3 promoter 65, HIF-2a block 51 | HIF-2a inh conf inactive | HIF-1a counter 59
COc1ccc(-c2oc3ccccc3c(=O)c2OC(C)=O)cc1	none | Mdm2-MdmX confirm 93
Cc1cc(C)c(C#N)c(SCc2nnc(-c3ccccc3)o2)n1	EBV LMP1 NFkB 59, TRPM1 prom inh 77, HIF-2a block 67 | HIF-2a inh conf 76 | HIF-1a counter 82

Screening results from PubChem.
